Test results: PubChem BioAssay (NCATS)
Inconclusive results are not listed. Entries that show only a call come without a potency. A number with no mark means an inactive call. Active and inactive are the calls of the source. Calls come from the whole dose curve; as a rule, active = well fitted curve in the direction sought with a large enough effect; inconclusive = small, poorly fitted or top-dose-only effect, or another doubt; inactive = no such curve, though single readings can be large; an effect the other way counts as inactive or inconclusive. Where a SMILES comes first, the peptide text is derived from it. The star is where a group is joined. PhAc = O=C(Cc1ccccc1)*

Experiment: Primary qHTS for inhibitors of nuclear receptor binding SET domain protein 2 (NSD2) in an isogenic RCH-ACV NSD2 p.E1099K mutant (9B) (AID 1645876)
Details: RCH-ACV NSD2 E1099K (9B) viability, CellTiter-Glo, 72 h; series mostly up to 44.9 µM
Note: nearly all actives have a fitted effect of over 70% in size.

Compound | Potency | outcome
CC1=C2CC(=O)C(C)CC/C=C(\C)CC2OC1=O (stereo not drawn) | inactive | –
C[C@H](/C=C/[C@@]1(O)[C@H](C)CC(=O)CC1(C)C)O[C@@H]1O[C@H](CO[C@@H]2OC[C@@H](O)[C@H](O)[C@H]2O)[C@@H](O)[C@H](O)[C@H]1O | inactive | –
OC[C@H]1O[C@@H](OCCc2ccccc2)[C@H](O[C@@H]2OC[C@@H](O)[C@H](O)[C@H]2O)[C@@H](O)[C@@H]1O | inactive | –
CC1=CC(=O)[C@]2(O[C@@H]3O[C@@H](C)[C@H](O)[C@@H](O)[C@H]3O)C=CO[C@@H](O[C@@H]3O[C@H](CO)[C@@H](O)[C@H](O)[C@H]3O)[C@H]12 | inactive | –
C=C1C(O)CC2C(C(=O)O)=COC(OC3OC(CO)C(O)C(O)C3OC(=O)/C=C\c3ccc(O)cc3)C12 (stereo not drawn) | inactive | –
O=C1C[C@@]2(C(=O)N1)C(=O)N(Cc1ccc(Br)cc1F)C(=O)c1cccn12 | inactive | –
C[C@@H]1O[C@@H](O[C@H]2[C@H](O)[C@@H](O)[C@H](OC[C@H]3O[C@@H](OC(=O)[C@]45CCC(C)(C)C[C@H]4C4=CCC6[C@@]7(C)C[C@@H](O)[C@H](O)[C@@](C)(CO)C7[C@H](O)C[C@@]6(C)[C@]4(C)CC5)[C@H](O)[C@@H](O)[C@@H]3O)O[C@@H]2CO)[C@H](O)[C@H](O)[C@H]1O (stereo partly drawn) | – | inactive [at 9.23 µM]
CC/C=C/C(O)C(O)C1=C(C)C(=O)C2(O1)C(=O)NC(OC)(C(=O)c1ccccc1)C2O (stereo not drawn) | inactive | –
C=CC(C)(O)CC/C=C(\C)C(=O)O[C@@H]1[C@@H](O)[C@H](OC(C)(C=C)CC/C=C(\C)C(=O)O)O[C@H](CO)[C@H]1OC(=O)/C(C)=C/CCC(C)(O)C=C (stereo partly drawn) | inactive | –
H-DPPDPDRFYGMM-NH2 | inactive | –
CC(=O)O[C@@H]1[C@H](OC(C)=O)C[C@@]2(C)C(CC[C@@H](C)[C@]23Cc2c(O)cc4c(c2O3)CN([C@@H](CCC(=O)O)C(=O)O)C4=O)C1(C)C (stereo partly drawn) | inactive | –
C=C1CCC2C(C)(C(=O)O)CCCC2(C)C1CC/C(C)=C\CO (stereo not drawn) | inactive | –
CC1C(O)C(O)C2C(C(=O)OCCc3ccc(O)cc3)=COC(O[C@@H]3O[C@H](CO)[C@@H](O)[C@H](O)[C@H]3O)C12 (stereo partly drawn) | inactive | –
C/C(=C\C(=O)C[C@@]12C(=O)O[C@]3(C)CC[C@H]1C[C@H]23)C(N)=O | inactive | –

Experiment: Primary qHTS for inhibitors of nuclear receptor binding SET domain protein 2 (NSD2) in an RCH-ACV wild type WT cells (2C) (AID 1645877); note: potency is the fitted concentration of half-maximal effect
Details: RCH-ACV (leukaemia line) NSD2 WT (2C) viability, CellTiter-Glo, 72 h; series mostly up to 44.9 µM

Compound | Potency | activity change, negative = cell killing
Cc1occc(=O)c1O[C@@H]1O[C@H](CO)[C@@H](O)[C@H](O)[C@H]1O | inactive | –
CC(C)[C@@H](C(=O)O)N1Cc2c(cc(O)c3c2O[C@]2(C3)[C@H](C)CCC3C(C)(C)[C@H](O)[C@H](O)C[C@@]32C)C1=O (stereo partly drawn) | inactive | –
CC(=O)O[C@@H]1[C@@H](O)[C@H](C)O[C@@H](O[C@H]2[C@@H]3C=CO[C@@H](O[C@@H]4O[C@H](CO)[C@@H](O)[C@H](O)[C@H]4OC(C)=O)[C@@H]3[C@@]3(CO)O[C@@H]23)[C@@H]1OC(=O)/C=C/c1ccc(O)cc1 | inactive | –
NC(=O)[C@H](Cc1ccccc1)NC(=O)[C@H](CCCN=C(N)N)NC(=O)C12CC3CC(CC(C3)C1)C2 | – | 0.0232% [at 9.23 µM]
CC1(CO)CCCC2(C)C1C(OC(=O)c1ccccc1)CC1C(=O)OCC12O (stereo not drawn) | inactive | –
COC(=O)C1=CO[C@@H](O[C@@H]2O[C@H](CO)[C@@H](O)[C@H](O)[C@H]2O)C2C1CC(O)C2C (stereo partly drawn) | inactive | –
COc1ccc([C@H]2OC[C@H]3[C@@H]2CO[C@@H]3c2ccc(O[C@@H]3O[C@H](CO)C(O)[C@H](O)[C@H]3O)c(OC)c2)cc1OC (stereo partly drawn) | inactive | –
CC(=O)/C=C/C1(O)C(C)CC(O[C@@H]2O[C@H](CO)[C@@H](O)[C@H](O)[C@H]2O)CC1(C)C (stereo partly drawn) | inactive | –
CC(=O)OC1C(O)C(C)(O)C(/C=C/C(=O)O)C2(C)CCCC(C)(C)C12 (stereo not drawn) | inactive | –
CC(C)=CCC[C@](C)(O[C@@H]1O[C@H](CO[C@@H]2O[C@@H](CO)[C@H](O)[C@H]2O)[C@@H](O)[C@H](O)[C@H]1O)[C@H]1CC[C@]2(C)[C@@H]1[C@H](O)C[C@@H]1[C@@]3(C)CC[C@H](O[C@@H]4O[C@H](CO)[C@@H](O)[C@H](O)[C@H]4O[C@@H]4O[C@H](CO)[C@@H](O)[C@H](O)[C@H]4O)C(C)(C)[C@@H]3CC[C@]12C | inactive | –
NC(=O)[C@@H]1CC[C@H](c2ccc(OCc3ccccc3F)cc2)N1 | inactive | –
CC(C)(O)C1CC=C(C(=O)OC[C@H]2O[C@@H](Oc3cc(C(=O)O)cc(O)c3O)[C@H](O)[C@@H](O)[C@@H]2O)CC1 (stereo partly drawn) | inactive | –
C[C@]12CC/C(=N\OCC(=O)O)C=C1CC[C@@H]1[C@@H]2[C@@H](O)C[C@@]2(C)[C@H]1CC[C@]2(O)C(=O)CO | 9.16 µM (active) | –
CC/C=C\CC1C(CC(=O)O)CCC1OC1OC(CO)C(O)C(O)C1O (stereo not drawn) | inactive | –
CC1=C2CC(=O)C(C)CC/C=C(\C)CC2(O)OC1=O (stereo not drawn) | inactive | –
O=C(O)c1ccnc2cc(C(OCC3CCC(F)(F)CC3)c3ccccc3Cl)[nH]c12 (stereo not drawn) | inactive | –
C/C=C(\C)C(=O)OC[C@H]1O[C@@H](O[C@H]2[C@@H](O[C@H]3O[C@H](COC(=O)/C(C)=C/C)[C@@H](O)[C@H](O)[C@H]3O[C@@H]3O[C@H](CO)[C@@H](O)[C@H](OC(=O)/C(C)=C/C)[C@H]3O)O[C@H](COC(=O)/C(C)=C/C)[C@@H](O)[C@@H]2O)[C@H](O)[C@@H](O)[C@@H]1O | – | -10.6% [at 9.23 µM]
COc1cc(C(=O)OC[C@H]2O[C@@H](OC(C)(C)C(=O)O)[C@H](O)[C@@H](O)[C@@H]2O)cc(OC)c1O | inactive | –
COC(O)(CC(C)C)C1Oc2cc(C)[nH]c(=O)c2O1 (stereo not drawn) | inactive | –
CC(C)=C1CC2[C@](C)(CC[C@@H](OC(=O)C3(C)OC3C)[C@@]2(C)O)CC1=O (stereo partly drawn) | inactive | –

Compound | Potency | activity change, negative = cell killing
CCOC(=O)CNC(=O)[C@@H]1CCCN1C(=O)Cc1ccccc1 (PhAc-Pro-Gly-OEt) | inactive | –
O=C(/C=C/c1ccc(O)c(O)c1)OC[C@H]1O[C@@H](OC2CCCCC2O)[C@H](O)[C@@H](O)[C@@H]1O (stereo partly drawn) | inactive | –
C#CCCCn1cc(-c2cccc3c2N[C@@H](C)CC(=O)N3)cn1 | inactive | –
C/C=C(\C)C(=O)OC[C@H]1O[C@@H](O[C@H]2[C@@H](O[C@H]3O[C@H](CO)[C@@H](O)[C@H](O)[C@H]3O[C@@H]3O[C@H](CO)[C@@H](O)[C@H](O)[C@H]3O)O[C@H](COC(=O)/C(C)=C/C)[C@@H](O)[C@@H]2O)[C@H](O)[C@@H](O)[C@@H]1O | – | -10.7% [at 9.23 µM]
C[C@@H]1O[C@@H](O[C@H]2[C@@H]3C=CO[C@@H](O[C@@H]4O[C@H](CO)[C@@H](O)[C@H](O)[C@H]4O)[C@@H]3[C@@]3(CO)O[C@@H]23)[C@H](O)[C@H](OC(=O)/C=C/c2ccc(O)c(O)c2)[C@H]1O | inactive | –
CC1=C2CC(=O)C(C)CC/C=C(\C)CC2OC1=O (stereo not drawn) | inactive | –
C[C@H](/C=C/[C@@]1(O)[C@H](C)CC(=O)CC1(C)C)O[C@@H]1O[C@H](CO[C@@H]2OC[C@@H](O)[C@H](O)[C@H]2O)[C@@H](O)[C@H](O)[C@H]1O | inactive | –
OC[C@H]1O[C@@H](OCCc2ccccc2)[C@H](O[C@@H]2OC[C@@H](O)[C@H](O)[C@H]2O)[C@@H](O)[C@@H]1O | inactive | –
CC1=CC(=O)[C@]2(O[C@@H]3O[C@@H](C)[C@H](O)[C@@H](O)[C@H]3O)C=CO[C@@H](O[C@@H]3O[C@H](CO)[C@@H](O)[C@H](O)[C@H]3O)[C@H]12 | inactive | –
C=C1C(O)CC2C(C(=O)O)=COC(OC3OC(CO)C(O)C(O)C3OC(=O)/C=C\c3ccc(O)cc3)C12 (stereo not drawn) | inactive | –
O=C1C[C@@]2(C(=O)N1)C(=O)N(Cc1ccc(Br)cc1F)C(=O)c1cccn12 | inactive | –
C[C@@H]1O[C@@H](O[C@H]2[C@H](O)[C@@H](O)[C@H](OC[C@H]3O[C@@H](OC(=O)[C@]45CCC(C)(C)C[C@H]4C4=CCC6[C@@]7(C)C[C@@H](O)[C@H](O)[C@@](C)(CO)C7[C@H](O)C[C@@]6(C)[C@]4(C)CC5)[C@H](O)[C@@H](O)[C@@H]3O)O[C@@H]2CO)[C@H](O)[C@H](O)[C@H]1O (stereo partly drawn) | – | 0.947% [at 9.23 µM]
CC/C=C/C(O)C(O)C1=C(C)C(=O)C2(O1)C(=O)NC(OC)(C(=O)c1ccccc1)C2O (stereo not drawn) | inactive | –
C=CC(C)(O)CC/C=C(\C)C(=O)O[C@@H]1[C@@H](O)[C@H](OC(C)(C=C)CC/C=C(\C)C(=O)O)O[C@H](CO)[C@H]1OC(=O)/C(C)=C/CCC(C)(O)C=C (stereo partly drawn) | inactive | –
H-DPPDPDRFYGMM-NH2 | inactive | –
CC(=O)O[C@@H]1[C@H](OC(C)=O)C[C@@]2(C)C(CC[C@@H](C)[C@]23Cc2c(O)cc4c(c2O3)CN([C@@H](CCC(=O)O)C(=O)O)C4=O)C1(C)C (stereo partly drawn) | inactive | –
C=C1CCC2C(C)(C(=O)O)CCCC2(C)C1CC/C(C)=C\CO (stereo not drawn) | inactive | –
CC1C(O)C(O)C2C(C(=O)OCCc3ccc(O)cc3)=COC(O[C@@H]3O[C@H](CO)[C@@H](O)[C@H](O)[C@H]3O)C12 (stereo partly drawn) | inactive | –
C/C(=C\C(=O)C[C@@]12C(=O)O[C@]3(C)CC[C@H]1C[C@H]23)C(N)=O | inactive | –
